Experimental data taken from PubChem BioAssay (Tox21).
Values joined by “and” are separate entries in the source; they are usually repeats but may differ in a detail not shown here. Identical values can stand only once. Inconclusive results are not listed. Entries that show only a call come without a potency. Unmarked numbers belong to inactive results. Active and inactive are the calls of the source. Calls follow the shape of the dose curve; as a rule, active = well fitted cell-killing curve with a large enough effect in the repeat runs; inconclusive = weak or mixed curves; inactive = no such curve, though single readings can be large or run the other way.

assay: qHTS assay to identify small molecule antagonists of the peroxisome proliferator-activated receptor delta (PPARd) signaling pathway - cell viability counter screen (AID 743213); settings: PPARd-bla HEK293H viability, CellTiter-Glo luminescence, 17 h; series mostly up to 62 µM; also: nearly all actives have a fitted effect of over 50% in size
Excerpt: U.S. Tox21 Program National Center for Advancing Translational Sciences [NCATS] NIH Chemical Genomics Center [NCGC] U.S. Environmental Protection Agency [EPA] National Institutes of Environmental Health Sciences [NIEHS] National Toxicology Program [NTP] U.S. Food and Drug Administration [FDA] Tox21 Assay Overview: The peroxisome proliferator-activated receptors (PPARs) are lipid-activated transcription factors of the nuclear receptor superfamily with three distinct subtypes namely PPAR alpha, PPAR delta (PPARd) and PPAR gamma. All these subtypes heterodimerizes with Retinoid X receptor (RXR) and have different physiological functions. […] To identify the compounds that inhibit PPAR-delta signaling, GeneBLAzer PPAR delta UAS-bla HEK293H cell line (Invitrogen, Carlsbad, CA, USA) containing a beta-lactamase reporter gene under the control of an Upstream Activator Sequence (UAS) was used to screen the Tox21 compound library. The cytotoxicity of the Tox21 compound library against the PPARd-bla cell line was tested in parallel by measuring the cell viability using CellTiter-Glo assay (Promega, Madison, WI) in the same wells.
Tox21 Assay Protocol Summary: PPARd-bla cells were dispensed at 3000 cells/5uL/well in 1536-well black wall/clear bottom plates using a Multidrop Combi (Thermo Fisher Scientific, Waltham, MA) dispenser. After the assay plates were incubated at 37 C and 5% CO2 for 5 h, 23 nL of compounds dissolved in DMSO, positive controls or DMSO only was transferred to the assay plate by a Pintool station (Kalypsys, San Diego, CA), followed by addition of 1ul L165041 (300 nM, final concentration in the wells). The assay plates were incubated at 37 C for 17 h, and then 1 uL of LiveBLAzerTM B/G FRET substrate was added using a Bioraptr Flying Reagent Dispenser (FRD) workstation (Beckman Coulter, Indianapolis, IN, USA). The assay plates were incubated at room temperature for 2 h and fluorescence intensity was measured by an Envision plate reader (PerkinElmer, Shelton, CT). For cell viability readout that measures cytotoxicity, 3 ul/well of CellTiter-Glo reagent was added into the assay plates using a Bioraptr FRD. After 30 min incubation at room temperature, the luminescence intensity in the plates was measured using a ViewLux plate reader (PerkinElmer).
Potency is read from the fitted curve at half-maximal effect.

Which Potency does the source give for FC1(F)C(F)(F)C(F)(F)C2(F)C(F)(F)C(F)(F)C(F)(F)C(F)(F)C2(F)C1(F)F (stereo not given) here?
The Potency was “inactive”.

With COc1ccc2c(c1)c(CC(=O)OCC(=O)O)c(C)n2C(=O)c1ccc(Cl)cc1 as the compound, how does the Potency read?
Its Potency is “inactive”.

For CCOC(C)(C)C, which Potency is on record?
The Potency was “inactive”.

Which Potency does the source give for c1cnc(N2CCN(Cc3ccc4c(c3)OCO4)CC2)nc1 here?
Its Potency is “inactive”.

With Cc1cccc(C)c1NC(=O)C(C)N (stereo not given) as the compound, how does the Potency read?
Its Potency is “inactive”.

With C=C[Si](OC(=C)C)(OC(=C)C)OC(=C)C as the compound, how does the Potency read?
Its Potency is “inactive”.

Which Potency does the source give for C[C@@H]1CCN(C(=O)[C@H](CCCN=C(N)N)NS(=O)(=O)c2cccc3c2NC[C@H](C)C3)[C@@H](C(=O)O)C1 here?
Its Potency is “inactive”.

With O=C1NC(=O)[C@@]2(CCOc3ccc(F)cc32)N1 as the compound, how does the Potency read?
The Potency was “inactive”.

With OC1CCCCC1c1ccccc1 (stereo not given) as the compound, how does the Potency read?
Its Potency is “inactive”.

Which Potency does the source give for CN(C)CCCN1c2ccccc2CCc2ccc(Cl)cc21 here?
Its Potency is 21.9 µM (active) and 13.3 µM (active).

Which Potency does the source give for OC[C@]1(O)OC[C@@H](O)[C@H](O)[C@@H]1O here?
Its Potency is “inactive”.

Which Potency does the source give for O=c1cc(CO)occ1O here?
The Potency was “inactive”.

Which Potency does the source give for NC(=O)c1ccc(N)cc1 here?
The Potency was “inactive”.

With CO[C@]12C[C@@H](COC(=O)c3cncc(Br)c3)CN(C)[C@@H]1Cc1cn(C)c3cccc2c13 as the compound, how does the Potency read?
Its Potency is “inactive”.

Which Potency does the source give for CC(=O)c1ccccc1O here?
Its Potency is “inactive”.

With Cc1ccc(=O)n(-c2ccccc2)c1 as the compound, how does the Potency read?
The Potency was “inactive”.

Which Potency does the source give for CCOC(=O)c1c(C)n(C)c2ccc(O)cc12 here?
The Potency was “inactive”.

Which Potency does the source give for O=c1n(CCO)c(=O)n(CCO)c(=O)n1CCO here?
Its Potency is “inactive”.

Which Potency does the source give for N=C(N)c1ccccc1 here?
Its Potency is “inactive”.

Which Potency does the source give for CC(C)NC(=O)NC(C)C here?
The Potency was “inactive”.

For NC(=O)c1cn(Cc2c(F)cccc2F)nn1, which Potency is on record?
Its Potency is “inactive”.

For NS(=O)(=O)c1ccccc1Cl, which Potency is on record?
Its Potency is “inactive”.

With C=COCC1CCC(CO)CC1 (stereo not given) as the compound, how does the Potency read?
Its Potency is “inactive”.

Which Potency does the source give for COC(C)(C)CCCC(C)CC=O (stereo not given) here?
The Potency was “inactive”.

For O=c1[nH]c(=O)n([C@H]2C[C@H](O)[C@@H](CO)O2)cc1I, which Potency is on record?
The Potency was “inactive”.

With CCCCCSCCCCC as the compound, how does the Potency read?
The Potency was “inactive”.

With Cc1c(NC(C)C)c(=O)n(-c2ccccc2)n1C as the compound, how does the Potency read?
The Potency was “inactive”.

For N#Cc1ccc(C2CCCc3cncn32)cc1 (stereo not given), which Potency is on record?
Its Potency is “inactive”.

Which Potency does the source give for CCn1nc(C(=O)O)c(=O)c2cc3c(cc21)OCO3 here?
Its Potency is “inactive”.

For CN(C)CCCNCCCN(C)C, which Potency is on record?
Its Potency is “inactive”.

With COC(=O)CCSCCC(=O)OC as the compound, how does the Potency read?
The Potency was “inactive”.

With CCN1CCC[C@H]1CNC(=O)c1cc(S(N)(=O)=O)ccc1OC as the compound, how does the Potency read?
Its Potency is “inactive”.

With CCCCCCCCCCCCCC=O as the compound, how does the viability change, negative = cytotoxic read?
The viability change, negative = cytotoxic was -6.97% [at 6.26 µM].

With CC(=O)OCC(=O)[C@@]1(O)CC[C@H]2[C@@H]3CCC4=CC(=O)CC[C@]4(C)[C@H]3C(=O)C[C@@]21C as the compound, how does the Potency read?
The Potency was “inactive”.

With CC(=O)OCC(=O)[C@@]1(O)CCC2C3CCC4=CC(=O)CC[C@]4(C)C3[C@@H](O)C[C@@]21C (stereo not given in full) as the compound, how does the Potency read?
Its Potency is “inactive”.

With O=[N+]([O-])c1ccc(F)cc1F as the compound, how does the Potency read?
The Potency was “inactive”.

With CC(=O)N(CC(O)CO)c1c(I)c(C(=O)NCCO)c(I)c(C(=O)NCC(O)CO)c1I (stereo not given) as the compound, how does the Potency read?
The Potency was “inactive”.

For O=C[C@H](O)[C@@H](O)[C@H](O)[C@H](O)CO, which Potency is on record?
Its Potency is “inactive”.

With CCN(CC)CCOCCOC(=O)C1(c2ccccc2)CCCC1 as the compound, how does the Potency read?
The Potency was “inactive”.

Which Potency does the source give for Cn1cc(S(C)=O)c(=O)c2ccc(F)cc21 (stereo not given) here?
Its Potency is “inactive”.
